TDP1 cell noCPT – qHTS for Inhibitors of human tyrosyl-DNA phosphodiesterase 1 (TDP1): qHTS in cells in absence of CPT | DT40 Tdp1-/- hTDP1 cells, no CPT, ATP luminescence, 48 h | Potency, µM (series often up to 46.2 µM), inactives show at the highest dose activity change, negative = growth inhibition, most hits filed as inhibitors | 15% of 420,000 active; also: potency is read from the fitted curve at half-maximal effect; % is scaled to controls: 0 for no effect and ±100 for the full control effect; nearly all actives have a fitted effect of over 55% in size
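Growth of hTDP1-complemented DT40 Tdp1-knockout cells is measured by ATP luminescence after at least 48 hr compound exposure at 37 °C, with DMSO substituting for the 20 nM CPT used in the parallel screen.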
TGFb SMAD3 inh – blocks TGF-b signaling. Potency, µM (top dose mostly 46.1 µM), inactives show top-dose activity, negative = inhibition, actives largely listed as inhibitors. AID 588855. 1.2% of 410,000 active. HepG2 CAGA-GFP TGF-b/SMAD3 reporter, GFP fluorescence, 18 h; TGF-beta stimulated, 500 pg/mL final; also: potency is read from the fitted curve at half-maximal effect; % is scaled to controls: 0 for no effect and ±100 for the full control effect; nearly all actives have a fitted effect of over 65% in size
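Inhibition of TGF-beta-driven CAGA-GFP reporter expression in HEPG2 cells is measured by cellular GFP fluorescence after 18 h stimulation with 500 pg/mL recombinant TGF-beta in 1% FBS medium at 37 degrees C.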
HepG2 viability – HepG2 cytotoxicity, counter-screen for TGF-b inhibitors. HepG2 CAGA-GFP viability, ATP luminescence, 18 h. Potency, µM (titrated, usually from 46.1 µM), for the others: at the highest dose activity change, negative = cytotoxicity, usual class: cytotoxic. 0.76% of 410,000 active. AID 588856; also: potency is read from the fitted curve at half-maximal effect
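HepG2 CAGA-GFP cells (1000/well, DMEM with 1% FBS) received compound, then TGF-beta at 500 pg/mL final, and were incubated 18 hours at 37 degrees C. Viability was read by CellTiter-Glo luminescence. Media-only wells were set as complete cell-killing and DMSO as no toxicity.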
IL1B secr inh – blocks inflammasome-driven IL-1 beta release; 4.7% of 360,000 active; activity change, % at 57.5 µM; THP-1 LPS/ATP IL-1B secretion, AlphaLISA, 16 h; stronger effect = lower value; AID 743279; in the data active = activity change below about -50%; inconclusive = mostly about -30% to -49%; also: % is scaled to controls: 0 for no effect and ±100 for the full control effect
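THP-1 cells pretreated 1 hr with compounds (up to 57.5 uM final), then stimulated with LPS (250 ng/mL final) plus ATP (1.25 mM final); secreted IL-1B measured by AlphaLISA after 16 hr, decreased signal indicating inhibition.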
S-ASM inh – blocks human secretory acid sphingomyelinase | 0.006% of 340,000 active | Potency, µM (titrated, usually from 57.5 µM), without a hit: top-dose activity change, negative = inhibition, usual class: inhibitors | placental ASM, HMU-PC fluorogenic substrate, 60 min | AID 504937; also: potency is read from the fitted curve at half-maximal effect
Target sequence (P17405 47-631 limits assumed): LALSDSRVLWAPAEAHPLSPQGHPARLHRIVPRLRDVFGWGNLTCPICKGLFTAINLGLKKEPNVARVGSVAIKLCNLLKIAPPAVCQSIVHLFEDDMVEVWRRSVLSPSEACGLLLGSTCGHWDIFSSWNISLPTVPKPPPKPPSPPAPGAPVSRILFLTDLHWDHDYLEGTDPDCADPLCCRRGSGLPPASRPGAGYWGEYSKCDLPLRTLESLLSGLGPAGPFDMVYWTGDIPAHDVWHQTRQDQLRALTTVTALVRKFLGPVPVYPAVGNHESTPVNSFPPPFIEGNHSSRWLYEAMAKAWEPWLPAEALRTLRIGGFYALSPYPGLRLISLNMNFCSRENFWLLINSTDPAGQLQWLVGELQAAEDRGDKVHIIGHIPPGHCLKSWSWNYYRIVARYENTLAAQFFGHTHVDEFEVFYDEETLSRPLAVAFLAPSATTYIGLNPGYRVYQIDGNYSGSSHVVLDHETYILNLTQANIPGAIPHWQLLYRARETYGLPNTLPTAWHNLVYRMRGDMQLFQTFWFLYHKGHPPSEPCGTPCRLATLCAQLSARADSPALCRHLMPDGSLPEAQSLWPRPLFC
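Fluorogenic HMU-PC substrate (9 uM final) is turned over by placental ASM in 60 min at 37 C after a 10 min compound preincubation. Reaction ended by alkaline stop (pH 10), with fluorescence read at 386/447 nm.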
TDP1 cell CPT – growth inhibition of DT40 Tdp1-/-;hTDP1 cells with camptothecin (screen for TDP1 inhibitors); chicken DT40 Tdp1-/-;hTDP1 cells + 20 nM CPT, ATP luminescence, 48 h; Potency, µM (highest dose often 46.2 µM), for the others: at the top dose activity change, negative = growth inhibition, hits mostly inhibitors; 12% of 420,000 active; AID 686979; also: potency is read from the fitted curve at half-maximal effect; % is scaled to controls: 0 for no effect and ±100 for the full control effect; nearly all actives have a fitted effect of over 55% in size
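Cell growth measured by CellTiter-Glo luminescence after a minimum 48 h, 37 C compound exposure with 20 nM CPT in Tdp1-knockout DT40 cells stably expressing hTDP1, seeded 400/well; qHTS titration format.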
Starred values were filed as active, the others as inactive; ? = inconclusive; . = not tested or not shown; [ ] = another dose, or the depositor's remark. Rows were chosen to be rich in hits. Some 19% of all compounds tested hit in one or more screens of this group. Unless noted, calls follow the shape of the dose curve; as a rule, active = well fitted curve in the direction sought with a large enough effect; inconclusive = small, poorly fitted or top-dose-only effect, or another doubt; inactive = no such curve, though single readings can be large; an effect the other way counts as inactive or inconclusive.

SMILES	TDP1 cell noCPT	TGFb SMAD3 inh	HepG2 viability	IL1B secr inh	S-ASM inh	TDP1 cell CPT
Nc1ncnc2c1ncn2[C@@H]1O[C@H](CNCc2c(OCc3ccccc3F)ccc3ccccc23)[C@@H](O)[C@H]1O	?	?	-16%	-58*	4%	?
CC1CCc2nc(NC(=O)COc3ccc(C(C)(C)C)cc3)sc2C1 (configuration not stated)	?	-22%	-11%	.	.	?
Cc1ccc(S(=O)(=O)CCC(=O)OCc2nnc(-c3ccccc3Br)o2)cc1	17%	5%	3%	-6	-1%	6%
CN1CCN(S(=O)(=O)c2cnccc2N2CCN(c3cccc(Cl)c3)CC2)CC1	18µM*	-4%	-1%	-50*	-1%	18µM*
O=[N+]([O-])/C=C/c1cn(Cc2ccccc2)c2ccccc12	12µM*	?	-47%	-70*	-29%	18µM*
CCc1ccc(C(=O)c2c(N)c(-c3nc(-c4ccc5c(c4)OCO5)cs3)c3ccccn23)cc1	-21%	1%	3%	.	.	-9%
O=C(O)c1ccc(C2CCCCC2)cn1	?	0%	-36%	-2	-1%	?
O=C(CSc1n[nH]c(-c2ccccn2)n1)Nc1ccccc1F	2.9µM*	-29%	-47%	54	3%	4.1µM*
O=C(Nc1ccccc1)N1CCc2ccccc2C1	-23%	0%	-52%	14	-1%	-17%
COc1ccc(Cn2c(CO)cnc2SCc2cccc(C)c2)cc1	26µM*	1%	-10%	.	.	?
Cn1cccc1C(=O)NC(=O)COC(=O)CCNS(=O)(=O)c1ccc(Cl)cc1	10%	-6%	-2%	13	-3%	-17%
CC1(C)C(=O)Nc2ccccc2N1C(=O)COC(=O)CSc1ccc(Cl)cc1	-28%	6%	4%	3	-4%	-11%
COc1cc(-c2nc(C)cnc2C)cc2c1OCCN(C(=O)Cc1cc(OC)c(OC)c(OC)c1)C2	-5%	.	.	.	.	9%[9.04 µM]
O=[N+]([O-])c1ccc(CN2CCN(c3ccc([N+](=O)[O-])cc3)CC2)cc1	18µM*	?	-19%	-54*	-9%	?
O=C(NCC1COCCO1)c1cc(COc2ccc(F)cc2F)on1 (configuration not stated)	-10%	-3%	-1%	-9	1%	-19%
Cc1nc(NC(=O)CC(C)C)sc1-c1csc(Nc2ccc(Cl)cc2Cl)n1	18µM*	-16%	-11%	7	-22%	?
CSCCC(NS(=O)(=O)c1ccc2c(c1)oc(=O)n2C)C(=O)N1CCN(c2cc(C)ccc2C)CC1 (configuration not stated)	23µM*	-2%	-6%	.	.	?
Cc1cc(C)nc(N2CCC(C(=O)NC3CC3)CC2)n1	0%	23%	7%	7	0%	5%
Cn1c(=O)c(C(=O)NNC(=O)c2ccccc2Br)c(O)c2ccccc21	?	-1%	-12%	-7	-10%	?
Cc1cccc(C2=NN(c3ccccc3)[C@@H](C(=O)N3CCOC3=O)[C@@H]2c2ccc(F)cc2)c1	-12%	18µM*	-16%	-8	235%	-28%
O=[N+]([O-])c1cc(-c2nc(-c3ccncc3)no2)cc([N+](=O)[O-])c1	10µM*	?	-6%	32	.	10µM*
NC(=S)N/N=C/c1cccc(/C=N/NC(N)=S)c1	-24%	4%	-8%	-100*	5%	-9%
CCC(=O)N1CCc2cc(Br)cc(S(=O)(=O)CCC(=O)N(CC)CC)c21	6%	-1%	-10%	14	-1%	22%
O=C(NC(c1ccc(Cl)cc1)c1cnccn1)C1CCN(CCOc2ccc(F)cc2)CC1 (configuration not stated)	18µM*	-2%	-37%	?	.	?
CCNc1ncc2nc(C)c(=O)n(CCC#N)c2n1	-5%	.	.	.	.	-22%
SMILES	TDP1 cell noCPT	TGFb SMAD3 inh	HepG2 viability	IL1B secr inh	S-ASM inh	TDP1 cell CPT
O=C(N/N=C/c1ccc([N+](=O)[O-])cc1)c1cc(-c2ccc3c(c2)OCO3)n[nH]1	2%	5%	6%	6	-1%	5%
CCCCCn1c(=S)[nH]c2cc(C(=O)N3CCN(C(=O)OCC)CC3)ccc2c1=O	?	4%	0%	55	0%	-23%
CC[C@@H]1Cc2[nH][nH]c(=O)c2[C@@H](c2ccc(Cl)cc2)O1	-27%	.	.	10	.	-22%
CCN(CC)CCNc1nc(-n2nc(C)cc2C)nc2sc3c(c12)CC(C)(C)OC3	10µM*	-8%	-21%	-25	-1%	?
CC1CCCCC12NC(=O)N(CC(=O)Nc1nccs1)C2=O (configuration not stated)	-11%	-7%	13%	24	2%	18%
O=C(Cc1cccs1)N(c1ccc(F)cc1)C1(C(=O)NC2CCCCC2)CCCC1	23µM*	-37%	-18%	0	1%	?
COc1ccc(-c2noc(CCC(=O)NCc3ccco3)n2)cc1	-27%	-17%	-2%	8	-5%	-17%
C=CCS/C(N)=N\N=C\c1c(O)ccc2ccccc12	?	7.9µM*	-78%	0	-8%	?
CCC(=O)N(c1nnc(SCC(=O)Nc2ccccc2Cl)s1)C1CC1	13%	-1%	-13%	22	-2%	0%
CCOC(=O)C1=C(CN2CCN(CC)CC2)NC(=O)NC1c1ccc(Cl)cc1 (configuration not stated)	23µM*	-5%	-28%	.	.	?
CC(=O)N1CCC(C(=O)N2c3ccccc3N=C(c3ccc4c(c3)OCO4)C2C(=O)NCc2ccccc2)CC1 (configuration not stated)	-24%	.	.	?	.	-21%
Fc1ccc(-c2cnc3n2CCCCC3)cc1	?	0%	-20%	-17	-4%	-21%
O=C(Cn1cc2ccccc2n1)N1CCOc2ccc(C(O)C3CCCCC3)cc2C1 (configuration not stated)	?	.	.	.	.	-3%[9.04 µM]

High-throughput results (PubChem)
